High-throughput results as filed in PubChem.
MITF inh: MITF inhibitors, primary screen, biochemical, AlphaScreen, human. Microphthalmia-associated transcription factor (Homo sapiens), O75030. AlphaScreen MITF homodimerization, bead proximity signal. inhibition, % at 2.6 µM. actives 0.91% (n = 650,000). AID 1259374, 2018; in the data active means inhibition above about 50%;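 further: 0% = vehicle wells with protein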
TEAD-YAP block: TEAD-YAP interaction inhibition, primary screen, TEAD-YAP interaction inhibitor project, luminescence, HEK-TIYL cells; TEAD-Gal4/YAP UAS-luciferase luminescence; inhibition, % at 9.12 µM; actives 1.4% (n = 640,000); AID 1259422, 2018; in the data active means inhibition above about 32%;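 further: 0% = median of test compound wells and 100% = reference inhibitor wells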
FBW7 activator: FBW7 E3 ligase activators, primary screen, biochemical, AlphaScreen, human | F-box/WD repeat-containing protein 7 (Homo sapiens), Q969H0 | AlphaScreen FBW7–phospho-cyclin E peptide binding, activator screen | normalized activity (activation), % at 26.1 µM | actives 0.13% (n = 650,000); in the data active means normalized activity above about 1.9%;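 further: purified mutant Fbw7 with reduced substrate affinity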
Target sequence (Q969H0 whole entry, looked up): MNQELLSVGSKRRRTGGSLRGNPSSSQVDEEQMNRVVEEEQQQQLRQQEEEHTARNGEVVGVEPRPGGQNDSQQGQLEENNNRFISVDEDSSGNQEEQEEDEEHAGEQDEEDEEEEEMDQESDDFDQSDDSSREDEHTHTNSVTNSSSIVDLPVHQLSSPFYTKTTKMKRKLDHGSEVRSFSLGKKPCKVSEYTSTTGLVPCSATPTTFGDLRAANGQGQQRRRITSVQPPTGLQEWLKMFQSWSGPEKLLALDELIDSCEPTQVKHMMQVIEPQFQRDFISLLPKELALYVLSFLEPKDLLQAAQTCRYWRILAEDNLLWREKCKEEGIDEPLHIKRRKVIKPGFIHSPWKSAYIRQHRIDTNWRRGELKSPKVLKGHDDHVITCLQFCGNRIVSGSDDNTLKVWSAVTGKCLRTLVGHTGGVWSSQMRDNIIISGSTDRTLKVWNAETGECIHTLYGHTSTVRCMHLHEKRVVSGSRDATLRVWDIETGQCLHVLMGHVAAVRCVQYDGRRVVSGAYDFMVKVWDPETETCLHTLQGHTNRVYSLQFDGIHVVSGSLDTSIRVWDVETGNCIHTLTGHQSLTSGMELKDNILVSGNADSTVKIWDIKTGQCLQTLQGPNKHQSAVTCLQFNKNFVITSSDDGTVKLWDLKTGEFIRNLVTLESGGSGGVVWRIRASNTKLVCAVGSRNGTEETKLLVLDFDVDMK
GPR151 ag: activators of human GPR151, primary screen, cell-based, PathHunter beta-arrestin, luminescence | actives 1% (n = 650,000) | activation, % at 11.2 µM | G-protein coupled receptor 151 (Homo sapiens), Q8TDV0 | PathHunter beta-arrestin GPR151 cells; in the data active means activation above about 4.9%;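 further: 0% = median of compound wells and 100% = cells with positive control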
MITF inh conf: MITF inhibitors, retest of hits, confirmation, biochemical, AlphaScreen, triplicate. shares compounds with MITF inh. AlphaScreen MITF homodimerization, biotin/His-MITF beads. inhibition, % at 2.6 µM. AID 1259372, 2018. actives 16% (n = 4,700);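 active means inhibition above a cutoff derived from the DMSO control wells, cut at about 28% in these data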;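 further: 0% = MITF dimer wells with DMSO only; inhibitors lower the bead chemiluminescence by keeping MITF from dimerizing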
AS interf ctr: AlphaScreen optical interference compounds, counter-screen for MITF inhibitor project, biochemical, triplicate. shares compounds with MITF inh. LysRS AlphaScreen counterscreen, signal interference. inhibition, % at 2.6 µM. actives 7.6% (n = 4,700);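 active means inhibition above a cutoff derived from the DMSO control wells, cut at about 30% in these data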
Starred values were filed as active, the others as inactive; x = not tested or not shown. An excerpt weighted towards active compounds, which were near 3.5% of everything screened.

SMILES	MITF inh	TEAD-YAP block	FBW7 activator	GPR151 ag	MITF inh conf	AS interf ctr
O=C(C1CCCN(Cc2ccc(Cl)cc2)C1)N1CCCCCC1 (stereo not given)	88*	14	0	0	-10	-3
Cc1cc(NC(=O)C(C)NCCCN(C)C)no1 (stereo not given)	63*	-1	0	1	2	12
CCOc1ccccc1NC(=S)NNC(=O)c1ccccn1	114*	16	-2	0	117*	100*
CCOc1cc(CN2CCN(C3CC4CCC3C4)CC2)ccc1OC (stereo not given)	69*	6	0	0	-20	-2
CC(NC(=O)c1cnccn1)c1nc(-c2ccncc2)n[nH]1 (stereo not given)	2	6	0	-1	x	x
CC(=O)Nc1ccc2nc(NC(=O)c3ccccc3C)sc2c1	-5	-56	0	-5	x	x
Cc1ncc(CO)c(/C=N/NC(N)=S)c1O	105*	0	0	0	6	27
Cn1ccnc1C(NC(=O)Cc1ccc(O)cc1)c1ccccc1 (stereo not given)	-1	-10	0	0	x	x
COc1ccc(CN2CCC(C(=O)N3CCOCC3)CC2)c(OC)c1	56*	-8	0	1	11	7
COc1ccc(C(=O)N/N=C(/C)CC(=O)Nc2ccccn2)cc1OC	60*	-4	1	1	4	13
N#Cc1c(C(F)(F)F)cc(-c2cccs2)nc1SCC(=O)O	6	9	0	0	x	x
CC(=O)Nc1ccc(NC2=C(N3CCOCC3)C(=O)c3ccccc3C2=O)cc1	11	-5	0	-1	x	x
O=C(CN1CCCC1)Nc1c2c(nc3ccccc13)N(c1ccccc1)CC2	72*	4	0	0	4	8
Cc1cc(C(N)=O)c(C)n1CCCn1ccnc1	76*	2	-1	0	15	22
CCCCCOC(=O)c1ccc2c(c1)C(=O)N(C1CCCCC1)C2=O	5	3	0	0	x	x
c1ccc(Nc2nc(NC3CC3)c3ncn(C4CCCCC4)c3n2)cc1	88*	-6	0	0	3	4
COc1cccc(CN(CCCN(C)C)C(=O)Nc2ccc(-c3cn[nH]c3)cc2OC)c1	-10	-12	0	1	x	x
COc1ccc(-c2nc3cc(NC(=O)COc4ccc(C)cc4)ccc3o2)cc1Cl	2	2	0	1	x	x
CC(O)CN1C(=O)CSC1c1cccc(C(F)(F)F)c1 (stereo not given)	7	0	0	-2	x	x
O=C(Cc1noc2ccccc12)N1CCN(c2ccc(-c3ccccn3)nn2)CC1	126*	21	-2	-3	112*	101*
CCc1nc2ccccc2c(NC(=O)CN2CCCC2)c1C	65*	8	0	1	-14	-3
CCOC(=O)C1CCCN(CCc2ccccc2)C1 (stereo not given)	59*	5	0	2	-11	-5
CC(=O)O/N=C(/C)CC1(OC(C)=O)C(=O)N(C)c2ccccc21 (stereo not given)	-2	0	0	-1	x	x
COCCn1c2ccccc2n2c(=O)n(CC(=O)N3CCCc4ccccc43)nc12	-10	-7	0	1	x	x
CCN(CC)C(=O)CSC1=C(C#N)C(c2cccs2)C(C(=O)Nc2ccccc2)=C(C)N1 (stereo not given)	5	3	0	1	x	x
SMILES	MITF inh	TEAD-YAP block	FBW7 activator	GPR151 ag	MITF inh conf	AS interf ctr
O=C(NNC(=S)Nc1cccc([N+](=O)[O-])c1)c1ccccn1	115*	-12	-2	-1	116*	100*
COc1ccc(-n2nnnc2SCC(=O)c2ccc(OC)cc2OC)cc1	7	4	0	2	x	x
CC1=NN(c2cc(C)cc(C)c2)C(=O)C1	7	3	0	0	x	x
Cc1nc(NCCCN2CCOCC2)c2c3c(sc2n1)CCCC3	74*	1	0	-1	-16	1
COC1(OC)N=C(N)C2(C#N)C(c3cccc(C)c3)C12C#N (stereo not given)	52*	2	0	0	8	-2
COc1ccc(NC(=O)c2ccc(N3C(=O)c4cccc([N+](=O)[O-])c4C3=O)cc2)cc1	17	-1	1	0	x	x
CCn1c2ccccc2c2cc(CN3CCN(C(=O)c4cccnc4)CC3)ccc21	58*	-4	0	0	3	3
N#Cc1cccc(CSc2nc3ccncc3[nH]2)c1	6	2	1	-1	x	x
Cc1ccc(OCCN2CCOCC2)c(Br)c1	64*	-13	0	2	-4	-1
O=C(c1ccncc1)N1CCN(C(=O)c2cccc(Cl)c2)CC1	3	8	0	-1	x	x
CCN(CC)c1ccc(/C=N/N=C(N)N)c(O)c1	13	50*	0	3	x	x
Cc1ccc2ncnc(NC3CCCCC3)c2c1	32	37*	0	-1	x	x
Cc1ccc(-c2noc(C3CCN(S(=O)(=O)c4ccc5c(c4)OCCO5)CC3)n2)o1	63*	6	0	0	8	17
COC(CNc1cc(-c2ccccn2)nc(-c2ccccc2)n1)OC	-2	22	0	0	x	x
Fc1cccc(CN2CCN(Cc3cccnc3)CC2)c1	85*	-1	0	1	10	16
CC(C)(C)c1cc(Cl)ccc1OCCn1ccnc1	74*	-3	1	0	5	11
CC(=O)Nc1ccc(CN(CCN(C)C)Cc2ccccc2)cc1	59*	2	0	0	-3	0
CCOc1ccccc1CN1CCN(C2CCCC2)CC1CCO (stereo not given)	3	-4	0	1	x	x
CNC(=O)c1ccncc1Nc1cc(Nc2ccc3c(c2)CC(=O)N3)ncc1C(F)(F)F	2	-7	0	3	x	x
N#C/C(C(=O)NCc1ccccc1)=C(/O)COc1ncnc2scc(-c3ccccc3)c12	11	9	0	-1	x	x
CCOC(=O)C1=C(c2ccccc2)N=c2s/c(=C/c3cc([N+](=O)[O-])ccc3N3CCN(C)CC3)c(=O)n2C1c1ccccc1 (stereo not given)	0	-11	0	0	x	x
CN1CCN(C(=O)c2ccc(NC(=O)Cn3nc(-c4ccccc4F)ccc3=O)cc2)CC1	16	3	0	-1	x	x
CN(CCc1ccccn1)Cc1ccccc1Br	81*	3	0	0	1	11
Cc1cc(NS(=O)(=O)c2ccc(NC(=O)CCCOc3ccccc3)cc2)no1	7	2	0	0	x	x
C/C(=N\Nc1nc2ccccc2[nH]1)c1ccccn1	105*	74*	-1	-5	110*	99*
CC(C)COc1cccc(OCC(=O)N=C2N=C3C=CC=CN3Cc3ccccc32)c1	-10	-29	0	-7	x	x
CS(=O)(=O)c1ccc2nc(NC(=O)COc3ccc(Cl)cc3Cl)sc2c1	74*	-1	0	-1	10	7
COc1ccc(CCn2c(C)c3c(=O)n(-c4nc5ccccc5s4)[nH]c3cc2=O)cc1	25	2	0	1	x	x
